LASV entry inh: blocks Lassa virus binding to or entry into cells | AID 540256 | actives 1.2% (n = 300,000) | Potency, µM (series often up to 37.9 µM), for the others: at the highest dose activity change, negative = inhibition, most hits filed as inhibitors | Lassa virus pseudotype entry inhibition, cell reporter; calls by dose curve; tested in HEK293 cells; also: potency is read from the fitted curve at half-maximal effect; nearly all actives have a fitted effect of over 50% in size
MARV entry inh: inhibitors of Marburg virus binding or cell entry | actives 1.8% (n = 300,000) | Marburg virus pseudotyped entry inhibition, cell reporter | Potency, µM (top dose mostly 37.8 µM), without a hit: top-dose activity change, negative = inhibition, usual class: inhibitors; calls by dose curve; tested in HEK293 cells; also: potency is read from the fitted curve at half-maximal effect
Vaccinia mCherry: vaccinia inhibition (mCherry reporter). Vaccinia virus mCherry reporter infection, fluorescence. Potency, µM (doses to about 36.5 µM), for the others: at the highest dose activity change, negative = inhibition, most hits filed as inhibitors. actives 0.63% (n = 310,000); calls by dose curve; tested in A549 cells; also: potency is read from the fitted curve at half-maximal effect; nearly all actives have a fitted effect of over 35% in size
HCMV antiviral: human cytomegalovirus inhibition; HFF cells, HCMV-luciferase reporter, 72 h; active compounds read low; AID 1259415; actives 4.5% (n = 410,000); activity change, negative = inhibition, % at 57.5 µM; in the data active = activity change below about -60%; inconclusive = no clear call, values can overlap the other calls; inactive = above about -39%
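Two compound doses tested in HFFs infected with HCMV-luciferase, MOI 1 PFU/cell, 72 h at 37C. Lysate luminescence read with OneGlo; data normalized against buffer-only and 10uM Salinomycin inhibitor controls.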
VACV Venus inh: inhibitors of vaccinia virus (Venus reporter); Vaccinia virus Venus reporter expression, fluorescence; Potency, µM (doses to about 36.5 µM), for the others: at the highest dose activity change, negative = inhibition, most hits filed as inhibitors; AID 720580; actives 0.46% (n = 330,000); calls by dose curve; tested in A549 cells; also: potency is read from the fitted curve at half-maximal effect; nearly all actives have a fitted effect of over 30% in size
FMDV inh: foot and mouth disease virus antiviral activity; FMDV antiviral cell-based qHTS; AID 1159524; Potency, µM (highest dose often 57.9 µM), inactives show at the highest dose activity change, negative = inhibition, hits mostly inhibitors; actives 1.2% (n = 410,000); calls by dose curve; tested in HEK293T cells; also: read-out not given here; potency is read from the fitted curve at half-maximal effect; nearly all actives have a fitted effect of over 45% in size
* hit, by the source's call; ! = not active in a repeat; [ ] = another dose, or the depositor's remark. The list is not random: actives were taken first. Their share in the collection is about 6.5%. % is scaled to controls: 0 for no effect and ±100 for the full control effect.

Results for Cc1cccc(-c2cc(C(=O)N3CCCc4ccccc43)c3ccccc3n2)c1 ?
LASV entry inh: -11.8%; MARV entry inh: inconclusive; Vaccinia mCherry: inconclusive; HCMV antiviral: 42.1; VACV Venus inh: inconclusive; FMDV inh: 29.3%

What do the screens show for `Cc1ccnc(NC(=O)/C=C/c2ccccc2Cl)c1`?
LASV entry inh: inconclusive; MARV entry inh: 2.59µM*; Vaccinia mCherry: -12.2%; HCMV antiviral: -1.6; VACV Venus inh: 2.7%; FMDV inh: inconclusive

How did Cc1nn(-c2ccccc2)c(C)c1NC(=O)COc1cc(F)ccc1[N+](=O)[O-] do in these assays?
HCMV antiviral: inconclusive; FMDV inh: 25.1µM*

Results for Cc1ccc(-c2nc(C)c(CCNC(=O)C(=O)Nc3ccc4c(c3)OCCO4)s2)cc1 ?
LASV entry inh: 2.6%[46.1 µM]; Vaccinia mCherry: -10.0%; HCMV antiviral: 14.1; VACV Venus inh: 5.7%; FMDV inh: -17.7%

Results for Cc1ccnc(NC(=O)Nc2cccc(F)c2)c1 ?
LASV entry inh: 6.51µM*; MARV entry inh: inconclusive; HCMV antiviral: 11.7; FMDV inh: -34.3%

Results for COc1ccc2c(c1)C(n1ccc3ccccc31)C(=O)N2Cc1ccc(C(F)(F)F)cc1 (configuration not stated) ?
HCMV antiviral: 27.0

Results for Cc1nc2c(-c3ccc(Cl)cc3)c(C)[nH]n2c(=O)c1Cc1ccccc1 ?
LASV entry inh: inconclusive; MARV entry inh: 3.98µM*; Vaccinia mCherry: 6.31µM*; HCMV antiviral: -99.1*; VACV Venus inh: inconclusive; FMDV inh: -29.4%

What do the screens show for `CC(=O)c1cc(O)c2ccccc2c1O`?
HCMV antiviral: 84.9; FMDV inh: -17.8%

How did COc1ccccc1N=Nc1nc(-c2ccccc2)c(-c2ccccc2)[nH]1 do in these assays?
LASV entry inh: inconclusive; MARV entry inh: inconclusive; Vaccinia mCherry: inactive; HCMV antiviral: 4.4; VACV Venus inh: 14.5%; FMDV inh: -2.8%

What do the screens show for `Cc1ccc(NC(=O)c2ccc([N+](=O)[O-])s2)cc1S(=O)(=O)N1CCOCC1`?
LASV entry inh: inconclusive; MARV entry inh: inconclusive; Vaccinia mCherry: inconclusive; HCMV antiviral: -94.0*; VACV Venus inh: inconclusive; FMDV inh: inconclusive

What do the screens show for `CCSc1nnc(NC(=O)c2ccccn2)s1`?
LASV entry inh: inconclusive; MARV entry inh: inconclusive; Vaccinia mCherry: 22.4µM*; HCMV antiviral: 9.9; VACV Venus inh: inconclusive; FMDV inh: 0.0%

How did CN1CCN(CCCNC(=O)c2ccc(CSCc3cccc(Cl)c3)o2)CC1 do in these assays?
LASV entry inh: 11.2µM*; MARV entry inh: inconclusive; HCMV antiviral: -21.1; VACV Venus inh: -26.1%; FMDV inh: 6.9%

How did O=C(c1ccc(Nc2nccc(-c3cc4ccccc4s3)n2)cc1)N1CCC(N2CCCC2)CC1 do in these assays?
FMDV inh: -26.7%

Results for CCOC(=O)COc1coc(CN2CCN(c3ccccc3)CC2)cc1=O ?
LASV entry inh: 20.7%[46.1 µM]; MARV entry inh: -0.3%[46.1 µM]; Vaccinia mCherry: -7.8%; HCMV antiviral: -61.0*; VACV Venus inh: -6.4%; FMDV inh: -3.0%

How did CCn1c(=S)sc2c(=O)n(-c3ccccc3)c(=S)[nH]c21 do in these assays?
LASV entry inh: -8.3%[46.1 µM]; MARV entry inh: inconclusive; Vaccinia mCherry: -11.6%; HCMV antiviral: -94.1*; VACV Venus inh: -7.7%; FMDV inh: -23.3%

What do the screens show for `C=CCc1cccc(/C=N\n2cnnc2)c1O`?
MARV entry inh: 37.5%

What do the screens show for `CNC[C@@H](C)NC[C@@H](Cc1ccccc1)NCCc1ccccc1`?
Vaccinia mCherry: -11.8%; HCMV antiviral: -26.8; VACV Venus inh: -18.3%; FMDV inh: -10.8%
